According to the supplement of paper PMC12636033:
± gives the standard deviation of the averaged measurements. In all, about 33,000 sequences were measured (“E-score (rank enrichment, -0.5 to 0.5)”: median about -0.0075, highest 2% from about 0.23 on). Only a selection was taken, and the highest values are over-represented in it overall.

System: WT Max(13-93) synthetic (M65Nle)
Assay: PBM 8-mer E-score (E-score (rank enrichment, -0.5 to 0.5)); higher = stronger preferential binding
Method: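 Protein binding microarray (universal PBM chip covering all 10-mers in fixed probe flanks) with chemically synthesized human Max(13-93) bHLH-LZ analogs (not full-length Max) bearing noncanonical residues (hArg, Tha, Aib, Nle at 65) and aromatic Cys staples. Read-out per 8-mer (and its reverse complement): E-score (rank-based enrichment, -0.5 to 0.5) and Z-score of median probe intensity.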

Sequence | PBM 8-mer E-score
ATTAACTC | 0.16 ± 0.064
CGCTCCAG | -0.224 ± 0.12
GCACACGC | 0.284 ± 0.051
GTAAAACA | 0.142 ± 0.14
CCGTGGGA | -0.15 ± 0.023
ATGTAATA | 0.25 ± 0.011
CATGTGCA | 0.321 ± 0.025
AAACGTTC | 0.138 ± 0.043
ACGACCAA | -0.0717 ± 0.22
ACGAAAAA | 0.221 ± 0.056
ATATTAGA | 0.172 ± 0.004
CCTACAAC | 0.126 ± 0.041
AACCGTTC | -0.064 ± 0.11
TGTGGAAA | 0.249 ± 0.072
TGATAAAA | 0.282 ± 0.056
ACATGGCG | 0.183 ± 0.026
AAAATATC | 0.098 ± 0.12
AACGCGTA | 0.0664 ± 0.023
AAACACGT | 0.329 ± 0.093
GAATTCTA | -0.07 ± 0.14
ACGTGGAT | 0.383 ± 0.044
CTGTATGA | 0.012 ± 0.079

Sequence | PBM 8-mer E-score
ACGTGGGC | 0.33 ± 0.012
AAGACTCT | 0.0105 ± 0.12
CATAGGTA | 0.00152 ± 0.065
CATAAAAC | 0.0726 ± 0.027
ACCATATG | 0.221 ± 0.0037
GAGCATGC | 0.249 ± 0.018
AATGCCGC | -0.0772 ± 0.0051
CCGCCTCA | -0.108 ± 0.14
AACCAAGA | 0.113 ± 0.036
ATTTTCAC | -0.017 ± 0.0034
GATGAATC | -0.0452 ± 0.013
AATTTCTA | 0.172 ± 0.047
AAATGTGT | 0.224 ± 0.085
ACGTGGCT | 0.286 ± 0.018
TCAAACCA | 0.172 ± 0.063
AAGAAGGG | 0.213 ± 0.0093
CGTGGCTA | 0.193 ± 0.013
CTTAACAC | 0.135 ± 0.068
GTAGAGAC | -0.0752 ± 0.086
AACGTGGA | 0.153 ± 0.036
ACTAGTAG | 0.11 ± 0.088
CGCGGGGA | -0.172 ± 0.12

Sequence | PBM 8-mer E-score
CATGCACG | 0.186 ± 0.11
TTGAAAAA | 0.234 ± 0.043
GAAAAATA | 0.198 ± 0.08
ATAATTAC | 0.232 ± 0.019
AAAGTATT | 0.118 ± 0.043
CCACGTGG | 0.4957 ± 0.00063
CCAGCAAC | -0.121 ± 0.011
AATAATAC | 0.211 ± 0.029
ACACATAA | 0.214 ± 0.066
ATCAATTC | 0.0046 ± 0.15
GAGGAAAA | 0.113 ± 0.23
ATGGTCCA | -0.0964 ± 0.052
ATCTAATG | -0.0696 ± 0.071
ATACGATC | -0.0258 ± 0.1
GACTAAAA | -0.0397 ± 0.075
CACTACAG | -0.123 ± 0.011
GTATAATA | 0.194 ± 0.011
GATGTGCC | -0.0199 ± 0.084
AAATCCAT | 0.2404 ± 0.0018
ACGTGCAT | 0.378 ± 0.013
AACATGCT | 0.242 ± 0.035
CATGATGC | 0.124 ± 0.073

Sequence | PBM 8-mer E-score
GGAGTTCA | 0.024 ± 0.016
ATGAATGA | 0.126 ± 0.034
CATAATTC | -0.0543 ± 0.0058
ACATATCG | 0.0595 ± 0.028
GGCACATA | -0.00374 ± 0.019
GAAATATA | 0.219 ± 0.035
ACTCGGTG | -0.111 ± 0.026
GCGGCCTA | -0.209 ± 0.12
AGTGGAAA | 0.164 ± 0.094
GTATGCAC | 0.1415 ± 0.00096
AAAATGAT | 0.249 ± 0.13
ATGCACAG | 0.108 ± 0.0019
ATCACTGA | -0.0485 ± 0.06
AATGACAC | 0.239 ± 0.013
ATGTGTTC | 0.106 ± 0.0063
GATATAAA | 0.0778 ± 0.026
CCCGTGAG | -0.0893 ± 0.044
AAGACGGA | -0.127 ± 0.033
CTCCCATA | -0.0036 ± 0.067
CCGTGTAA | -0.00838 ± 0.1
